JMJD2A Tudor inh = qHTS Assay for Inhibitors of JMJD2A-Tudor Domain; Lysine-specific demethylase 4A (Homo sapiens), O75164; AlphaScreen JMJD2A-Tudor / H3K4me3 peptide binding; Potency, µM (series often up to 114 µM), most hits filed as inhibitors; 4.4% of 390,000 active; AID 504339, 2011; also: nearly all actives have a fitted effect of over 50% in size
GLS inh = qHTS for Inhibitors of Glutaminase (GLS). Glutaminase kidney isoform, mitochondrial (Homo sapiens), O94925. GLS enzymatic activity, qHTS titration. Potency, µM (doses to about 45.5 µM), usual class: inhibitors. 0.21% of 410,000 active. AID 624170, 2012
Target sequence (O94925 whole entry, looked up, canonical isoform): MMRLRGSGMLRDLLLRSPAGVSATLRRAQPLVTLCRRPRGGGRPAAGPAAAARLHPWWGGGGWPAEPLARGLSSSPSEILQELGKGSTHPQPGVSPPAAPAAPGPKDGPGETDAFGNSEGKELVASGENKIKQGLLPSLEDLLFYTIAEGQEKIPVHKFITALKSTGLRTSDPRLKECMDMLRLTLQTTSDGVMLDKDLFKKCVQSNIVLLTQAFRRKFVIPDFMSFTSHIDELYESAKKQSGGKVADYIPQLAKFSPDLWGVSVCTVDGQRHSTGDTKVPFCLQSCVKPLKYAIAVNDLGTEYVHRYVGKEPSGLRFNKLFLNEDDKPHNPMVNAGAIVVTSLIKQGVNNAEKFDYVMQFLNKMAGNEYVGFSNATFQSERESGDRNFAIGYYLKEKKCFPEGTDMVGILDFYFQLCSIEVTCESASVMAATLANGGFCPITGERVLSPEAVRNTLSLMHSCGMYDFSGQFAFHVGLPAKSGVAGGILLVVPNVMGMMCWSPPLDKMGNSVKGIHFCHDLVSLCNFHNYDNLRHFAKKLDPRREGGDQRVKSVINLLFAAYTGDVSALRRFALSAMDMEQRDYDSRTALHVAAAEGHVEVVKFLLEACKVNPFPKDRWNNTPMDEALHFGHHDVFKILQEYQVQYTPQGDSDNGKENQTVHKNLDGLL
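hKGA in 45 mM KH2PO4 pH 8.2, 0.02% Tween-20 with pin-transferred compounds; 1 mM L-glutamine (stock) plus glutamate oxidase/HRP/Amplex Red coupling added. Fluorescence read initially and after 30 min at RT.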
BAZ2B block = qHTS Assay for Inhibitors of BAZ2B; Bromodomain adjacent to zinc finger domain protein 2B (Homo sapiens), Q9UIF8; AlphaScreen BAZ2B-H3K14Ac peptide displacement; Potency, µM (top dose mostly 114 µM), hits mostly inhibitors; 4.4% of 360,000 active; AID 504333, 2011; also: nearly all actives have a fitted effect of over 60% in size
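Complex of BAZ2B and biotin-H3K14Ac (50 nM apiece) forms over 30 min at RT, then faces library compounds up to 110 uM for another 30 min; AlphaScreen beads added, 20 min dark incubation, luminescence read.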
HP1b binding inh = HTS for Inhibitors of HP1-beta Chromodomain Interactions with Methylated Histone Tails; AlphaScreen HP1-beta / biotin-H3K9me3 peptide binding; Potency, µM (titrated, usually from 114 µM), usual class: inhibitors; 0.56% of 390,000 active; also: nearly all actives have a fitted effect of over 70% in size
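AlphaScreen: HP1-beta (50 nM) preformed 30 min with biotin-H3(1-18)K9me3 peptide (50 nM) in PBS pH 7.4, 0.01% Tween-20. Compound added for 30 min at RT, then streptavidin donor/nickel chelate acceptor beads (10 ug/mL) for 30 min.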
G9a inh = qHTS Assay for Inhibitors of Histone Lysine Methyltransferase G9a; Histone-lysine N-methyltransferase EHMT2 (Homo sapiens), Q96KQ7; G9a H3K9 monomethylation, AlphaScreen, 2 h; Potency, µM (series often up to 102 µM), hits mostly inhibitors; 8.8% of 350,000 active; also: nearly all actives have a fitted effect of over 75% in size
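AlphaScreen read-out: biotin-H3K9 peptide (500 nM) methylation by 20 nM enzyme with 20 uM SAM, 2 h at room temperature after 15 min compound preincubation; anti-monomethyl H3K9 antibody plus donor/acceptor beads, 10 min dark.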
Numbers stand for hits; ! = repeats disagree; [ ] = dose if it differs, or a comment. In the library only some 10% were active in any assay of this set; here they are far more common. Calls follow the shape of the dose curve; as a rule, active = well fitted curve in the direction sought with a large enough effect; inconclusive = small, poorly fitted or top-dose-only effect, or another doubt; inactive = no such curve, though single readings can be large; an effect the other way counts as inactive or inconclusive.

What do the screens show for `CC(=O)N1CCN(c2nc(-c3ccco3)c3c(c2C#N)CC(C)(C)SC3)CC1`?
JMJD2A Tudor inh: inactive[11.4 µM]; GLS inh: inactive; BAZ2B block: inactive; HP1b binding inh: inactive; G9a inh: inactive

Results for C/C(=N/NC(=O)c1ccncc1)c1cc2ccc(O)cc2oc1=O ?
JMJD2A Tudor inh: inactive; GLS inh: inactive; BAZ2B block: 79µM; HP1b binding inh: inactive; G9a inh: inactive

Results for CCOc1ccc(-c2nc(=S)[nH][nH]2)cc1 ?
JMJD2A Tudor inh: 7.1µM; GLS inh: inactive; BAZ2B block: inactive; HP1b binding inh: inactive; G9a inh: 1.4µM

Results for IC(I)I ?
GLS inh: inactive; G9a inh: 14µM

What do the screens show for `Cc1c(NC(=O)c2cc(-c3ccc(F)cc3)on2)c(=O)n(-c2ccccc2)n1C`?
JMJD2A Tudor inh: 79µM!; GLS inh: inactive; BAZ2B block: inactive; HP1b binding inh: inactive; G9a inh: inactive

Results for CCOC(=O)c1[nH]c2ccc(OC)cc2c1NC(=S)N1CCN(C(=O)OCC)CC1 ?
JMJD2A Tudor inh: inactive; GLS inh: inactive; BAZ2B block: inactive; HP1b binding inh: inactive; G9a inh: inactive

How did N/C(=N\OS(=O)(=O)c1ccc2ccccc2c1)c1ccncc1 do in these assays?
JMJD2A Tudor inh: inactive; GLS inh: inactive; BAZ2B block: inactive; HP1b binding inh: inconclusive; G9a inh: 20µM

How did S=c1[nH]c2ccccc2n1Cc1ccccc1 do in these assays?
JMJD2A Tudor inh: inconclusive; GLS inh: inactive; BAZ2B block: inactive; HP1b binding inh: inconclusive

How did CC(=O)OCC1OC(n2c(-c3ccc(Cl)cc3)ccc(C#N)c2=S)C(OC(C)=O)C(OC(C)=O)C1OC(C)=O (stereo not drawn) do in these assays?
JMJD2A Tudor inh: inactive; GLS inh: inactive; HP1b binding inh: inactive

Results for Cc1c(Cl)cccc1NC(=O)c1ccc2c(c1)nnn2C1CCCC1 ?
JMJD2A Tudor inh: inactive; GLS inh: inactive; BAZ2B block: inactive; HP1b binding inh: inactive; G9a inh: inactive

What do the screens show for `C=CCn1c(=O)c2c(nc3n2CCS3)n(C)c1=O`?
JMJD2A Tudor inh: inactive; GLS inh: inactive; BAZ2B block: inactive; HP1b binding inh: inactive; G9a inh: inactive

How did C=CCc1ccc(OCCn2cncn2)c(OC)c1 do in these assays?
JMJD2A Tudor inh: inactive; GLS inh: inactive; BAZ2B block: inactive; HP1b binding inh: inactive; G9a inh: inactive

Results for CN(C)c1ccc(/C=C/C(=O)c2cccnc2)cc1 ?
JMJD2A Tudor inh: inactive; GLS inh: inactive; BAZ2B block: inactive; HP1b binding inh: inactive; G9a inh: inactive

Results for Nc1ccccc1SCc1cn2ccccc2n1 ?
JMJD2A Tudor inh: inactive; GLS inh: inactive; BAZ2B block: inactive; HP1b binding inh: inactive; G9a inh: 50µM

Results for COc1ccc(Cn2nnnc2C(c2ccccc2OC)N2CCC(C(N)=O)CC2)cc1 (stereo not drawn) ?
JMJD2A Tudor inh: inactive; GLS inh: inactive; BAZ2B block: inactive; HP1b binding inh: inactive; G9a inh: inactive[12.7 µM]

Results for Cc1ccc(Nc2nc(COC(=O)COc3ccc(C=O)cc3)cs2)cc1 ?
JMJD2A Tudor inh: inconclusive; GLS inh: inactive; BAZ2B block: inactive; HP1b binding inh: inactive; G9a inh: inactive

How did COc1ccc(N2CCN(C3CCCN(Cc4ccc(F)cc4Cl)C3)CC2)cc1 (stereo not drawn) do in these assays?
JMJD2A Tudor inh: inconclusive; GLS inh: inactive; BAZ2B block: inconclusive; HP1b binding inh: inactive; G9a inh: 70.8µM

What do the screens show for `Cc1cccc(N2CCN(C(=O)c3cc4c(=O)n(C)c5ccccc5c4n3C)CC2C)c1` (stereo not drawn)?
JMJD2A Tudor inh: inconclusive; GLS inh: inactive; BAZ2B block: inconclusive; HP1b binding inh: inactive; G9a inh: 45µM

What do the screens show for `Cc1ccn(CCC(=O)O)n1`?
JMJD2A Tudor inh: inactive; GLS inh: inactive; BAZ2B block: inactive; HP1b binding inh: inactive

What do the screens show for `COc1ccc(N2CCN(C(=O)c3cc(=O)c4cc(C)c(C)cc4o3)CC2)cc1`?
JMJD2A Tudor inh: 56µM; GLS inh: inactive; BAZ2B block: inactive; HP1b binding inh: inactive; G9a inh: inactive

Results for COc1ccc(-n2c(COc3ccc(C)cc3)n[nH]c2=S)cc1 ?
JMJD2A Tudor inh: inactive; GLS inh: inactive; BAZ2B block: inactive; HP1b binding inh: inactive

How did O=C(O)c1cc(N/N=C/c2ccncc2)ccc1Cl do in these assays?
JMJD2A Tudor inh: inactive; GLS inh: inactive; BAZ2B block: inactive; HP1b binding inh: inactive; G9a inh: inactive

Results for C/C(=N/NC(=O)c1ccc(C(C)(C)C)cc1)c1ccccn1 ?
JMJD2A Tudor inh: 45µM; GLS inh: inactive; HP1b binding inh: inactive

What do the screens show for `CCn1c(=O)c(C(=O)CN(C)Cc2cccc(OC)c2OC)c(N)n(Cc2ccccc2)c1=O`?
JMJD2A Tudor inh: inconclusive; GLS inh: inactive; BAZ2B block: inactive; HP1b binding inh: inconclusive; G9a inh: 25.1µM

How did O=C(O)c1cc(N/N=C/c2ccc(N3CCOCC3)cc2)ccc1Cl do in these assays?
JMJD2A Tudor inh: inactive; GLS inh: inactive; BAZ2B block: inconclusive; HP1b binding inh: inactive; G9a inh: inactive

How did Brc1cccc(-c2nn(-c3ccccc3)c3c2cnc2cc4c(cc23)OCO4)c1 do in these assays?
JMJD2A Tudor inh: inactive; GLS inh: inactive; HP1b binding inh: inactive; G9a inh: inactive

How did CCc1nnc(NCC(=O)N2CCc3ccccc32)s1 do in these assays?
JMJD2A Tudor inh: inactive[11.4 µM]; GLS inh: inactive; BAZ2B block: inconclusive; HP1b binding inh: inactive; G9a inh: 14µM

How did COc1ccc(NC2c3ccccc3C(=O)N2Cc2ccco2)cc1OC (stereo not drawn) do in these assays?
JMJD2A Tudor inh: inconclusive; GLS inh: inactive; BAZ2B block: inconclusive; HP1b binding inh: inactive; G9a inh: inconclusive

What do the screens show for `CCc1ccc(NC(=O)CSc2nccn(-c3ccc4c(c3)OCCO4)c2=O)cc1`?
JMJD2A Tudor inh: inactive; GLS inh: inactive; BAZ2B block: inactive; HP1b binding inh: inactive; G9a inh: inactive[0.501 µM]

How did COc1ccc(Cl)cc1NC(=O)Cn1cc(C(=O)c2ccncc2)c(=O)c2cc(C)ccc21 do in these assays?
JMJD2A Tudor inh: inactive; GLS inh: inactive; BAZ2B block: inactive; HP1b binding inh: inactive; G9a inh: inactive

Compound activity as filed in PubChem BioAssay.
